# Data from the supplement of paper PMC10127200.
# Structures can show the parent of a compound that is named as a salt.
# What was measured:
# Assay in all cases: Euclidean distance of Cell Painting phenotypic profile (signed KS, 77 features) to DMSO centroid (dimensionless distance); higher = stronger phenotypic change vs DMSO (phenoactivity)
# Details in all cases: 48 h; 5 or 10 uM (library dependent)
# 786-O = test system: 786-O
# In short: (§1)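 Library compounds were applied at 10 or 5 uM, depending on the library, with 0.1% DMSO final, for 48 h to five cancer lines and a healthy fibroblast line. After staining, cells were imaged confocally at 20X across 9 fields per well, and Harmony extracted 77 features, each scored as a signed Kolmogorov-Smirnov statistic against vehicle wells on the same plate. Phenoactivity is the Euclidean distance between each profile and the median vehicle profile, with profiles first plate-position corrected, correlation-weighted and averaged over replicates at the top dose.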
# A549 = test system: A549
# In short: as §1
# DU145 = test system: DU145
# In short: as §1
# FB = test system: FB
# In short: as §1
# HEPG2 = test system: HEPG2
# In short: as §1
# OVCAR4 = test system: OVCAR4
# In short: as §1
SMILES,Euclidean distance (786-O),Euclidean distance (A549),Euclidean distance (DU145),Euclidean distance (FB),Euclidean distance (HEPG2),Euclidean distance (OVCAR4)
CCCCCc1cc(O)cc(O)c1 [Olivetol],1.12,0.742,0.801,0.7,0.393,0.946
CNCC(O)c1ccc(O)cc1 (stereo not given) [Synephrine HCl],0.581,0.451,0.914,0.485,0.371,1.27
O=c1c2ccccc2[se]n1-c1ccccc1 [Ebselen],1.37,1.48,1.01,1.16,0.769,1.42
CC(C)[C@H](N)C(=O)N1CCC[C@H]1B(O)O [Talabostat (Val-boroPro. PT-100)],1.38,0.905,1.12,1.08,0.878,0.712
O=P1(NCCCl)OCCCN1CCCl (stereo not given) [Ifosfamide],0.866,0.788,1.12,0.925,1.13,1.39
CCOC(=O)Nc1ccc(NCc2ccc(F)cc2)cc1N [Retigabine 2HCl],0.771,1.35,0.995,0.958,0.601,0.882
CN1[C@@H]2CC(O)C[C@H]1[C@@H]1O[C@@H]12 (stereo not given in full) [Scopine HCl],0.344,0.885,0.479,0.66,0.893,0.714
COC1=C[C@@H]2[C@@H]3Cc4ccc(OC)c(O)c4[C@]2(CCN3C)CC1=O [Sinomenine hydrochloride],0.472,0.883,1.1,1.15,0.751,0.824
COc1ccc2c3c([nH]c2c1)C(C)=NCC3 [Harmaline],1.25,0.845,1.34,1.09,0.398,1.37
COc1ccc(OC)c(C(O)C(C)N)c1 (stereo not given) [Methoxamine HCl],0.732,0.76,1.03,1.08,0.595,1.41
C[C@H]1CCC/C=C/[C@@H]2C[C@H](O)C[C@H]2[C@H](O)/C=C/C(=O)O1 [Brefeldin A],3.77,3.61,4.53,4.79,4.54,3.85
O=[N+]([O-])c1ncc[nH]1 [Azomycin],1.03,1.17,1.36,1.09,1.54,0.81
COC(=O)[C@@H](N)CCCNC(=N)N[N+](=O)[O-],0.931,1.3,0.775,1.29,0.551,0.995
CCN(C)C(=O)Oc1cccc([C@H](C)N(C)C)c1 [Rivastigmine Tartrate],0.824,0.471,0.382,0.816,0.806,1.45
CCNC(=O)C[C@@H]1N=C(c2ccc(Cl)cc2)c2cc(OC)ccc2-n2c(C)nnc21,1.96,1.78,1.76,3.4,1.26,1.66
C[CH2][Hg][S]c1ccccc1C(=O)[O-].[Na+] [Thimerosal],5.05,2.89,6.79,6.21,1.5,2.69
O=C1C=C2C=C[C@@H]3C[C@@]2(O1)[C@H]1CCCCN31 [Securinine],0.99,1.25,1.42,1.78,1.08,1.74
COc1cc(OC)c(OC)cc1C=O [Asaraldehyde],1.25,0.833,0.776,1.31,1.73,1.06
CCN1CCN(C(=O)Cc2ccc(Nc3ncc(F)c(Nc4ccc(C(=O)Nc5ccccc5Cl)cc4)n3)cc2)CC1 [Aurora A Inhibitor I],5.7,4.77,1.39,3.33,4.52,3.43
CCOC(=O)c1cncn1[C@H](C)c1ccccc1 [Etomidate],2.62,1.77,2.36,2.6,1.08,1.9
C[C@](O)(COc1ccc(C#N)cc1)C(=O)Nc1ccc(C#N)c(C(F)(F)F)c1,1.54,1.28,0.792,1.72,1.24,1.74
[O-][n+]1ccccc1[S-].[O-][n+]1ccccc1[S-].[Zn+2] [Zinc Pyrithione],6.27,4.94,7.6,6.01,5.34,6.33
C[N+](C)(C)CCCCCCCCCC[N+](C)(C)C [Decamethonium Bromide],0.57,0.939,0.691,0.466,0.483,1.05
CC(C)[N+](C)(CCC(C(N)=O)(c1ccccc1)c1ccccc1)C(C)C [Isopropamide Iodide],1.26,0.953,1.08,1.25,0.717,1.23
CC1(C)C(C=C(Cl)Cl)C1C(=O)OCc1cccc(Oc2ccccc2)c1 (stereo not given) [Permethrin],1.12,0.946,1.16,0.816,0.999,1.43
